Laboratory results taken from the supplement of paper PMC10849652.
Targets with a hit are over-represented here; the source holds about 8,800 in all. About 0.5% of all pairs of compound and target were hits. Unmarked numbers belong to inactive results.

Assays:
Assay in all cases: log2 fold change, soluble protein after heating vs DMSO (PISA); higher = thermal stabilisation; K562 lysate, 10 uM; active = over 0.2 and 3.5 SD of the protein, either way, in both replicates (recomputed)
[1] = compound: C#Cc1cccc(Nc2ncnc3cc(OCCOC)c(OCCOC)cc23)c1 [erlotinib]
Method in brief: (§1)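 Log-two fold change in thermal stability relative to solvent controls is reported from duplicates. For each sample, crude K562 extract from dounce-homogenised pellets in PBS pH 7.4 with 1 mM MgCl2, at 1 mg/mL protein, was treated with 10 μM compound for 30 min. Aliquots heated for 3 min across 48°C-58°C were pooled, brought to 0.5% NP-40 at 4°C and cleared at 21,000xg for 90 min. The supernatant was quantified by TMTpro 16plex LC-MS/MS with channel sums equalised.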

[2] = compound: C/C(=N\NC(=O)C1=CC(=CC=C1)S(=O)(=O)N2CCOCC2)/C3=C(C=CC(=C3)Cl)O
Method in brief: as §1

[3] = compound: C1=CC(=CC=C1C2=NC3=C(N2)C=C(C=C3)C(=O)N)OC4=CC=C(C=C4)Cl
Method in brief: as §1

[4] = compound: C1=CC2=C(C=CC(=C2)/C=C\3/C(=O)NC(=NCC4=CC=CS4)S3)N=C1
Method in brief: as §1

[5] = compound: C1=CC2=NC=CN=C2C=C1/C=C/3\C(=O)NC(=O)S3
Method in brief: as §1

[6] = compound: C1=CC=C(C=C1)C2=NC(=C(N2)C3=CC=NC=C3)C4=CC(=C(C=C4)Cl)O
Method in brief: as §1

[7] = compound: C1=CC=C2C(=C1)C3=NNC4=CC=CC(=C43)C2=O
Method in brief: as §1

[8] = compound: C1CCN(C1)C(=O)NC2=CC=CC(=C2)NC3=NC=C(C(=N3)NCCC4=CN=CN4)Br
Method in brief: as §1

[9] = compound: C1CN(CCC1(CC2=CC=C(C=C2)Cl)N)C3=NC=NC4=C3C=CN4
Method in brief: as §1

[10] = compound: C1COCCN1CCN2C3=CC=CC=C3N=C2NC(=O)C4=CC(=CC=C4)[N+](=O)[O-] [IRAK-1-4 Inhibitor I]
Method in brief: as §1

[11] = compound: C=CC(=O)N1CCC[C@@H](n2nc(-c3ccc(Oc4ccccc4)cc3)c3c(N)ncnc32)C1 [ibrutinib]
Method in brief: as §1

[12] = compound: CC(=O)c1cnc2ccc(-c3cc(Cl)c(O)c(Cl)c3)nc2c1N[C@H]1CC[C@H](CN(C)C)CC1
Method in brief: as §1

[13] = compound: CC(C)(C)Cn1c(N)nc2ccc(-c3[nH]c(C(C)(C)C)nc3-c3ccc(F)cc3)nc21 [ralimetinib]
Method in brief: as §1

[14] = compound: CC(C)(O)CC(=O)NCCn1ccc2ncnc(Nc3ccc(Oc4cccc(C(F)(F)F)c4)c(Cl)c3)c21
Method in brief: as §1

[15] = compound: CC(C)C1=C2N=C(C=C(N2N=C1)NCC3=CC=CC=C3)NCCCCCCN
Method in brief: as §1

[16] = compound: CC1=C(C(CC(=O)N1)C2=CC=C(C=C2)C(F)(F)F)C(=O)NC3=C(C=C4C(=C3)C=NN4)F
Method in brief: as §1

[17] = compound: CC1=C(C2=C(C=C1)C(=O)C3=CC=CC=C3N2CCCN)C
Method in brief: as §1

[18] = compound: CC1=C(C=C(C=C1)NC(=O)C2=CC(=CC=C2)C(C)(C)C#N)NC3=CC4=C(C=C3)N=CN(C4=O)C
Method in brief: as §1

[19] = compound: CC1=C(C=C(C=C1)NC(=O)C2=CC(=CC=C2)N(C)C)NC(=O)C3=CC=C(C=C3)O
Method in brief: as §1

[20] = compound: CC1=CC=C(C=C1)SC2=C3C=C(SC3=CN=C2)C(=O)N
Method in brief: as §1

Sequence of UniProt P08962 (P08962 whole entry, looked up): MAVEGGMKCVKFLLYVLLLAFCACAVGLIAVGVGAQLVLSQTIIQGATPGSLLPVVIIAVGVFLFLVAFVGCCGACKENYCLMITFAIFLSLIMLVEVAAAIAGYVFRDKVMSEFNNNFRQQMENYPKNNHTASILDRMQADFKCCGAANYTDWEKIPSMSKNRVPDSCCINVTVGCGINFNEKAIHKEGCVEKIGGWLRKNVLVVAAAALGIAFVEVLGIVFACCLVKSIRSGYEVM
Sequence of UniProt Q8N4J0 (Q8N4J0 whole entry, looked up): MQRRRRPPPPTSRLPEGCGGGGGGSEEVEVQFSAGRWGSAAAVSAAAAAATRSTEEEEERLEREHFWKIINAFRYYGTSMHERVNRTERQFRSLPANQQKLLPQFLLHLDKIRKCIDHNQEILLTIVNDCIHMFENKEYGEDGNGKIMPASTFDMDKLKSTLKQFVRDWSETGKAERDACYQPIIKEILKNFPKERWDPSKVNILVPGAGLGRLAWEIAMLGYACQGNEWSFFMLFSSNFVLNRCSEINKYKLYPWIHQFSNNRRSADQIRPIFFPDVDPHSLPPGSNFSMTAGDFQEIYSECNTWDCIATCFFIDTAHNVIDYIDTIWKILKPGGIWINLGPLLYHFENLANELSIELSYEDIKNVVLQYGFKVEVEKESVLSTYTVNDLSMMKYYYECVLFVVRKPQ
Sequence of UniProt P01024 (P01024 whole entry, looked up): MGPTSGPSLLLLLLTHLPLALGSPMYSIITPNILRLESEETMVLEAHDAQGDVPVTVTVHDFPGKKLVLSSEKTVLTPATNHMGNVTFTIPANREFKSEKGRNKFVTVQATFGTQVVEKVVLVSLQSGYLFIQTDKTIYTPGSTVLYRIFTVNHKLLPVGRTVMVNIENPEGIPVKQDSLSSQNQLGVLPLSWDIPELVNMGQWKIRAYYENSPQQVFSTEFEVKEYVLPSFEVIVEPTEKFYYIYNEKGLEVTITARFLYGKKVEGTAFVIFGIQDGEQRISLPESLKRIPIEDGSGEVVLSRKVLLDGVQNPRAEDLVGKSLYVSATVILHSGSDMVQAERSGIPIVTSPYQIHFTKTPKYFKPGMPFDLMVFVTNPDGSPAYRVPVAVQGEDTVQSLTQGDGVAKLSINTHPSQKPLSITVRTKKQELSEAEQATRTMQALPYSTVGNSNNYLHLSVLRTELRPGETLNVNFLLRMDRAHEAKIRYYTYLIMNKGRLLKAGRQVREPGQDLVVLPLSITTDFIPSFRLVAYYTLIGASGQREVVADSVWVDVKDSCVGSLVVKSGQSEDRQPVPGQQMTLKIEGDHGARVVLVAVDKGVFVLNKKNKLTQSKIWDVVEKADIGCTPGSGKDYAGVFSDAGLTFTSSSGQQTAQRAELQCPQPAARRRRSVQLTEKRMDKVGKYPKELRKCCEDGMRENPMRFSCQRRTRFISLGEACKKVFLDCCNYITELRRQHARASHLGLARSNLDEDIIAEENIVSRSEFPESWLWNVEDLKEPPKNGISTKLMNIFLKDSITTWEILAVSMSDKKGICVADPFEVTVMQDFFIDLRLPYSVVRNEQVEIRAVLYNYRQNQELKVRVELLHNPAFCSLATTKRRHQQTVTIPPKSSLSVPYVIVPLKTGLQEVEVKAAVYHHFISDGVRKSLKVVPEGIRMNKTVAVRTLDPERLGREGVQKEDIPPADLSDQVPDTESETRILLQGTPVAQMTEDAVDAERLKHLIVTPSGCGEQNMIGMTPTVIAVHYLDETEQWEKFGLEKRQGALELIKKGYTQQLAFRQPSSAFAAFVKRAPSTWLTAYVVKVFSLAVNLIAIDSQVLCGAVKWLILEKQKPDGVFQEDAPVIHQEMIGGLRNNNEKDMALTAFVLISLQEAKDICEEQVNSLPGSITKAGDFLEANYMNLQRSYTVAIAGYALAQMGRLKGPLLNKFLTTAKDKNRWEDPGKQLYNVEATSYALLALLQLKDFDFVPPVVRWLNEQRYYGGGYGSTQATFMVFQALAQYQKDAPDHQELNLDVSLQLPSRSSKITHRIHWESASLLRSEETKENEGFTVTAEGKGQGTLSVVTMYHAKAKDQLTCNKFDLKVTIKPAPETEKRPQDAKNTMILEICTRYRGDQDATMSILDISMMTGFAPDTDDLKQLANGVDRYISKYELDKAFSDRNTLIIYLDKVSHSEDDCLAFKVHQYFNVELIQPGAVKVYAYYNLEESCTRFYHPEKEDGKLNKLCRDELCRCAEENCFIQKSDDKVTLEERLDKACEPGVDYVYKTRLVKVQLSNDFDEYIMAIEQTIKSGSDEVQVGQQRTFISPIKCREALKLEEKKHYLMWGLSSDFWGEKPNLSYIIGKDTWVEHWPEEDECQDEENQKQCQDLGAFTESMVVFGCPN
Sequence of UniProt O95429 (O95429 whole entry, looked up): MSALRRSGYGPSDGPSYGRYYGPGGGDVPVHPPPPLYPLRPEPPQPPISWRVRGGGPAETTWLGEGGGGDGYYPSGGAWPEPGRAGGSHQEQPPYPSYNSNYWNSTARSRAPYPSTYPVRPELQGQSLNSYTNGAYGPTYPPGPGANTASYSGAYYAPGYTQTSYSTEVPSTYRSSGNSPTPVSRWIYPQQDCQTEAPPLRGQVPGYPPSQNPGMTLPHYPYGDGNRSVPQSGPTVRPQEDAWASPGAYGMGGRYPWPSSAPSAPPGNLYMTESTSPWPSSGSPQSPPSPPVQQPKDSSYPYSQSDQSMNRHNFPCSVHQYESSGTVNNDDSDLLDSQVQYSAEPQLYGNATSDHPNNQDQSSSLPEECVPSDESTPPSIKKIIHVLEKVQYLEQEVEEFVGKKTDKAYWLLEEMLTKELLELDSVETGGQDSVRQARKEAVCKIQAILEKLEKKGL
Sequence of UniProt Q5VT25 (Q5VT25 whole entry, looked up): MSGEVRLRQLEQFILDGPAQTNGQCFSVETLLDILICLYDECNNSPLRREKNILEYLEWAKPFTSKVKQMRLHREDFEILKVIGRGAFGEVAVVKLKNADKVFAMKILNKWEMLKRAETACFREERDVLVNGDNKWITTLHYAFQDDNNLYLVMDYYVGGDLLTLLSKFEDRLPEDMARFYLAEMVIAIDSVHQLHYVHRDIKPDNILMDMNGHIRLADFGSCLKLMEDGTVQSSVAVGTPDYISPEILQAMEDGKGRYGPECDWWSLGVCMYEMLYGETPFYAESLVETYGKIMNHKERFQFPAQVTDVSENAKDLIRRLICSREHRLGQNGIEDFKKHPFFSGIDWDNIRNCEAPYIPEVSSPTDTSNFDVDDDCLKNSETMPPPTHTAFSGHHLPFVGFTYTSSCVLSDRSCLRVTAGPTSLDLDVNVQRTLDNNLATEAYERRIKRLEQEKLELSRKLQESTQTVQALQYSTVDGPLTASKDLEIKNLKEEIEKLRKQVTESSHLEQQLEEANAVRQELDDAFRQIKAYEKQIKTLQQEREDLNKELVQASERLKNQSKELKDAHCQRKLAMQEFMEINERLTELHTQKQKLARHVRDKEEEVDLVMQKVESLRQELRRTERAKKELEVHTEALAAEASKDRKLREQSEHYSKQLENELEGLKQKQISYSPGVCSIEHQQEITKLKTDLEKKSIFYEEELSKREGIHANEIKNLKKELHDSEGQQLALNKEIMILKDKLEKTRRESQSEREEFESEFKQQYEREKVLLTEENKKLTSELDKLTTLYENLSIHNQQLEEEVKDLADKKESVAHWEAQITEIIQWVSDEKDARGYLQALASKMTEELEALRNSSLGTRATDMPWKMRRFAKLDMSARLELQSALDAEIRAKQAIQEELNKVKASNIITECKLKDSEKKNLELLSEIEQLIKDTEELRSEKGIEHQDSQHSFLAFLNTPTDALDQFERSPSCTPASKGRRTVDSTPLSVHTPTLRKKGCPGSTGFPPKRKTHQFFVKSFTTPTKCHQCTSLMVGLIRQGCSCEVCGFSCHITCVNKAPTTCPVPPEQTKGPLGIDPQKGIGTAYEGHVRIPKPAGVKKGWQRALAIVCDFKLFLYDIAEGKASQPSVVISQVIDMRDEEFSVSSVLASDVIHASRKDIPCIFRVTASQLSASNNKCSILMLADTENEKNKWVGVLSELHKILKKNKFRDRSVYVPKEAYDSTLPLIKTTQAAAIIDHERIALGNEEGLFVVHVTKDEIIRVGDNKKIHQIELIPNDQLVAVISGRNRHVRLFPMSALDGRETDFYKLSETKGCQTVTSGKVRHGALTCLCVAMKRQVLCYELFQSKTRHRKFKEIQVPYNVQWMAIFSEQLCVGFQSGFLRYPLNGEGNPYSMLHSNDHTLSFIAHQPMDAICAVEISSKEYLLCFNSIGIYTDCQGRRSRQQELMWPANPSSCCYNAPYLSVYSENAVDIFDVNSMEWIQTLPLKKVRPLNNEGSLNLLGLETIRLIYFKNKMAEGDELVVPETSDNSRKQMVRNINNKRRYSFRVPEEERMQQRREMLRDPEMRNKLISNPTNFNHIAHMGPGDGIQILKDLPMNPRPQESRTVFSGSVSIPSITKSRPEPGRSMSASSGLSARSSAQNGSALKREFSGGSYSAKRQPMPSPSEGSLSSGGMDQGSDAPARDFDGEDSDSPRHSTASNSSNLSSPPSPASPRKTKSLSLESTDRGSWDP
Sequence of UniProt Q8N7R7 (Q8N7R7 whole entry, looked up): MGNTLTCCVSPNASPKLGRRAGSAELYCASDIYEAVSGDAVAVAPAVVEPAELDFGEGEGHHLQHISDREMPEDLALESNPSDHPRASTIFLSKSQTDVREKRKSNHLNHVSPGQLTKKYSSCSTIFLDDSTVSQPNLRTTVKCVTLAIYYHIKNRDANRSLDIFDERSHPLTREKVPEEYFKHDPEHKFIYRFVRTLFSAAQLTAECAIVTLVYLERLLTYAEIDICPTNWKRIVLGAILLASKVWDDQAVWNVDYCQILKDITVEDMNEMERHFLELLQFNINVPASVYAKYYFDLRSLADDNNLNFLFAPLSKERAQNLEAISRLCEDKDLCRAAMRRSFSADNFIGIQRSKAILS
Sequence of UniProt O15155 (O15155 whole entry, looked up): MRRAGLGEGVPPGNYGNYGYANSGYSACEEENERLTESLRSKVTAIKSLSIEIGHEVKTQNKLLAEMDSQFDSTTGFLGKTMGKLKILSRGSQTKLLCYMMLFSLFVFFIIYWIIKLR

Row | Target | log2 fold change [1] | log2 fold change [2] | log2 fold change [3] | log2 fold change [4] | log2 fold change [5] | log2 fold change [6] | log2 fold change [7] | log2 fold change [8] | log2 fold change [9] | log2 fold change [10] | log2 fold change [11] | log2 fold change [12] | log2 fold change [13] | log2 fold change [14] | log2 fold change [15] | log2 fold change [16] | log2 fold change [17] | log2 fold change [18] | log2 fold change [19] | log2 fold change [20]
1 | BCL2L12 (UniProt Q9HB09) | 0.055 | -0.067 | -0.01 | -0.056 | 0.119 | -0.111 | 0.144 | 0.162 | 0.015 | 0.002 | -0.26 | -0.084 | 0.073 | -0.024 | 0.057 | 0 | -0.021 | 0.028 | -0.024 | 0.099
2 | CDK16 isoform 2 (UniProt Q00536) | -0.061 | 0.002 | 0.016 | 0 | -0.005 | -0.017 | 0.151 | 0.004 | -0.007 | 0.03 | 0.025 | 0.28 | 0.016 | 0.009 | -0.089 | -0.023 | -0.007 | -0.037 | -0.024 | -0.141
3 | ATP6V0A2 (UniProt Q9Y487) | 0.026 | 0.027 | 0.044 | -0.006 | 0.035 | 0.004 | -0.024 | -0.012 | 0 | 0.042 | 0.016 | -0.017 | 0 | -0.073 | -0.077 | 0.007 | -0.014 | 0.041 | -0.032 | 0.012
4 | BCKDHB (UniProt P21953) | 0.013 | -0.034 | 0.033 | -0.089 | 0.049 | -0.098 | -0.117 | 0.065 | -0.012 | 0.134 | -0.102 | 0.025 | 0.003 | -0.01 | -0.037 | 0.016 | -0.022 | -0.078 | 0.071 | 0.024
5 | ATR (UniProt Q13535) | -0.025 | -0.012 | -0.055 | 0.336 | 0.255 | 0.125 | 0.071 | -0.005 | 0.125 | -0.025 | 0.06 | 0.319 | 0 | -0.037 | 0.016 | -0.015 | -0.031 | 0.032 | 0.039 | -0.053
6 | CDC16 (UniProt Q13042) | -0.006 | -0.067 | -0.051 | 0.031 | -0.009 | 0.006 | 0.019 | 0.027 | -0.056 | -0.004 | 0.02 | 0.019 | 0.025 | -0.022 | 0.012 | -0.006 | 0.04 | -0.029 | -0.005 | 0.025
7 | CAPNS1 (UniProt P04632) | -0.066 | 0.001 | -0.023 | 0.025 | 0.006 | -0.008 | 0.082 | -0.007 | -0.039 | -0.005 | 0.076 | 0.002 | 0.035 | -0.007 | -0.015 | 0.006 | 0.053 | 0 | -0.025 | 0.01
8 | BET1 (UniProt O15155) | 0.025 | -0.092 | -0.059 | 0.033 | 0.08 | 0.033 | -0.015 | 0.039 | 0.018 | 0.006 | -0.03 | 0.041 | -0.085 | 0.01 | 0.035 | 0.033 | -0.01 | -0.019 | 0.001 | -0.001
9 | BAG4 (UniProt O95429) | -0.036 | 0.046 | 0.075 | -0.017 | 0.004 | -0.038 | 0.021 | 0.047 | 0.017 | 0 | 0.082 | 0.005 | -0.009 | 0.02 | -0.035 | -0.014 | 0 | -0.375 (active) | -0.021 | -0.017
10 | C3 (UniProt P01024) | 0.016 | -0.031 | 0 | 0.004 | -0.036 | 0.151 | -0.061 | -0.042 | 0.01 | -0.014 | -0.047 | -0.011 | -0.077 | -0.032 | 0.865 | 0.243 | -0.004 | 0.01 | 0.026 | 0.001
11 | CD63 (UniProt P08962) | -0.042 | 0.026 | -0.031 | 0.047 | 0.057 | -0.114 | -0.038 | 0.018 | -0.016 | 0.066 | -0.012 | -0.063 | 0.078 | -0.023 | 0.017 | 0.005 | 0.049 | 0 | 0.039 | 0.023
12 | CARNMT1 (UniProt Q8N4J0) | 0 | 0.004 | 0.028 | -0.019 | 0.029 | -0.015 | -0.05 | -0.008 | -0.011 | 0.029 | -0.014 | -0.003 | -0.007 | -0.056 | -0.041 | 0.004 | -0.014 | 0.082 | -0.043 | -0.006
13 | CDC42BPA isoform 6 (UniProt Q5VT25) | -0.007 | 0.077 | -0.086 | 0.011 | -0.012 | -0.029 | -0.09 | -0.032 | -0.006 | -0.038 | 0.016 | 0.039 | 0.012 | -0.013 | 0.03 | 0.005 | -0.004 | 0.018 | 0.034 | -0.003
14 | CBR1 (UniProt P16152) | 0.011 | 0.025 | -0.001 | 0.003 | 0.016 | 0.047 | -0.001 | -0.008 | -0.006 | -0.033 | 0.04 | -0.017 | 0.009 | 0.006 | 0.001 | -0.032 | 0.045 | -0.015 | 0.02 | -0.003
15 | CCNYL1 (UniProt Q8N7R7) | 0.026 | -0.101 | 0.084 | 0.06 | -0.04 | -0.042 | -0.002 | -0.051 | 0.049 | 0.026 | 0.047 | 0.007 | 0.019 | -0.032 | 0.012 | 0.027 | -0.023 | 0.028 | -0.027 | -0.006
16 | CDC25C (UniProt P30307) | 0.007 | -0.157 | -0.061 | 0.042 | -0.031 | 0.026 | -0.148 | -0.035 | -0.058 | -0.039 | 0.006 | 0.01 | 0.013 | 0.091 | -0.027 | 0.026 | 0.059 | -0.022 | -0.004 | -0.019
